Laboratory results reported in the OligoGym collection.

Each sequence was assayed against MUSTN1 (assay: pooled miR-30 sensor sort-seq; sequence = guide strand). Details: shRNA.
Note: reference of the scale not given here.

Sequence | sensor-assay potency score (higher = more potent)
TAGGTCTTGGACTTGATTTCCT | -0.449
TCGCATGACCTGGTAGGTCTTG | -0.987
TTCCTGGTTCTTGGTCAGGTTT | -1.77
TCTTGGTCAGGTTTCCTCGGGC | 0.0366
TCAAAGACAGTCTCGGTACCTG | -0.0062
TTGCTCACACTCTCGCATGACC | -1.08
TTTATTGGTGCTTCCAAGGTGC | 0.442
TTCTTGGTCAGGTTTCCTCGGG | -0.747
TCACACTCTCGCATGACCTGGT | 0.595
AGCTTGCTCACACTCTCGCATG | -2.04
ACACTCTCGCATGACCTGGTAG | -0.661
TTGATTTCCTGGTTCTTGGTCA | 0.114

The sequences below were run against MUTED in the same assay as above. Details: shRNA.

Sequence | sensor-assay potency score (higher = more potent)
TTTACATTTAACATGGACCATT | -1.07
TTTTTTGTCTACATTACTCATG | -0.517
TTTAACATGGACCATTTGCTGT | -1.08
TTTCTAAGAAGTCTATACCTAC | -0.621
TTGTTCTTTAAGCCTTTCCATG | -1.47
TAATAAACTATTGTTAACCCTG | 0.0836
TTATCTTATAAAGCTTACCCAC | -1.06
TTGTTTACCATAAATCTCGAAA | -0.16
TTTTCTGTGCTCTTCATCCACT | -0.826
TAAGTGGTCACTATGAATCTTT | -0.505
TTGTCTACATTACTCATGCAGT | -0.842
TTTCTCACTAGCTACTAAGTGG | -0.662

These sequences were tested against MYBL1 in the same assay as above. Details: shRNA.

Sequence | sensor-assay potency score (higher = more potent)
TAGATCTTCTAATAGTAGGTGT | 0.293
TAGTAGGTGTTCTAAACCCTAC | -0.956
TTGAAGTACTACTGGTAGCTGT | 0.338
TAGAATTATCAGTCCTTCCTGG | 0.631
TTCTTCTTTTAAAACTTCCCGA | -0.736
TAATTTATCATCCTCGTCCCTT | -0.0916
TTCGCTTTCTTCTAACTTCATT | -1.09
TTTGATAGAATTATCAGTCCTT | 1.06
TTCAAGTACAAGACTGACGTTA | 0.474
TAAAGGAACAGCTTCACTGTTG | -0.055
TTTCTCTACACTGCTTGCCTAT | -0.646

The sequences below were run against MYCBPAP in the same assay as above. Details: shRNA.

Sequence | sensor-assay potency score (higher = more potent)
TTCCAAAGAAAACCTGTCCTGA | -0.596
TTCTTTGTCTTTGATCCCCAGT | -0.525
TATGACTTTCTTGTCATCCTTT | 0.0986
TTTCTTGTCATCCTTTGCCTTG | -0.95
TTTCTTGTCTTCTTTGTCTTTG | -0.276
